Source: the supplement of paper PMC10338343
± gives the standard deviation.

Test system: MILI (PIWIL2) piRISC loaded with L1MC piRNA (26 nt)
Test: pre-steady-state target cleavage rate (min^-1); guide: L1MC piRNA 5'p-UAACUAAAUACUAUGCAAGCUGUAGG; MIWI and MILI are mouse PIWI proteins and EfPiwi is from a freshwater sponge; tags in brackets are library labels; higher = faster piRNA-guided slicing of the target
Summary of the method: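 Using HEPES–potassium acetate buffer at 33 °C, 1 nM active affinity-purified piRISC with a single synthetic guide was mixed with 0.1 nM transcribed, DNA-blocked target RNA library for 0–8 or 0–960 min, with or without 500 nM GTSF1 partner protein. Uncleaved targets were sequenced and normalised to depth and to weakly complementary targets, and three trials were pooled with k3 capped at 0.0001 min^-1. A burst-and-steady-state fit gave the pre-steady-state cleavage rate.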

[1] = auxiliary factor: 500 nM mouse GTSF1
[2] = auxiliary factor: none (no GTSF1)

| Sequence | pre-steady-state target cleavage rate [1] | pre-steady-state target cleavage rate [2] |
| --- | --- | --- |
| UCCUGGAUGUGCUAGCUUAGUAUUUAGUUA | 0.0596 ± 0.0098 | 0.00453 ± 0.0023 |
| UCCUGGAUGUCCUAGCAUAGUAUUAAGUUA | 0.0366 ± 0.0077 | 0.00287 ± 0.0022 |
| UCCUGGAUCAGCUUGCUAAGUAUUUAGUUA | 0.0871 ± 0.012 | 0.0065 ± 0.0021 |
| UCCUGGAUGAGGUUGGAUAGUAUUUAGUUA | 0.132 ± 0.021 | 0.00824 ± 0.0025 |
| UCCUGCUACAGCAAGCAUAGUAUUUAGUAA | 0.281 ± 0.026 | 0.00383 ± 0.0032 |
| UCCUGGAUGUCCUAGCAUAGUUUUUAGUUA | 0.0106 ± 0.0049 | 0.00512 ± 0.0022 |
| UCCUGGAACAGCUAGCAUUGUAUUUAGUUA | 0.164 ± 0.013 | 0.0074 ± 0.0021 |
| UCCUGGAUGAGCUUGCAUAUUAUUUAGUUA | 0.0637 ± 0.0072 | 0.00304 ± 0.003 |
| UCCUGGAUGAGCUUGGUAAGUAUUUAGUUA | 0.009 ± 0.0036 | 0.00405 ± 0.0023 |
| UCCUGGAUGUCCUUGGAUAGUUUUUAGUUA | 0.0144 ± 0.0045 | 0.00344 ± 0.0027 |
| UCCUGGAUGUCGUUGCAUAGUAUAUAGUUA | 0.155 ± 0.028 | 0.00761 ± 0.0026 |
| UCCUGGAUGUGCAUGCAUACUAUUUAGUUA | 0.0253 ± 0.0066 | 0.00586 ± 0.0023 |
| UCCUGGAUGUGCUUGCAAUGUAUUUAGUAA | 0.0131 ± 0.0037 | 0.00545 ± 0.0027 |
| UCCUGGAUGUCGAUGCAUAGUAAAUAGUUA | 0.0191 ± 0.0068 | 0.00231 ± 0.0023 |
| UCCUGGUACAGCUUGGUAAGUAUUUAGUAA | 0.18 ± 0.034 | 0.00367 ± 0.0027 |
| UCCUGGAUCAGCUUGGAUAGUAUUAAGUUA | 0.162 ± 0.027 | 0.00386 ± 0.0022 |
| UCCUGCUACAGCUUGCAUAGUCAUUUAGUUA | 0.0225 ± 0.0089 | 0.00473 ± 0.002 |
| UCCUGGUACAGCUUGCAUAGUAUUUACGUUA | 0.227 ± 0.039 | 0.00544 ± 0.0036 |
| UCCUGGAUGUCCAUGGAUAGUAUUUAGUUA | 0.0252 ± 0.0073 | 0.00317 ± 0.0025 |
| UCCUGGAUGUGCUUGCAAGUAUUUAGUUA | 0.00781 ± 0.0036 | 0.00503 ± 0.0024 |

| Sequence | pre-steady-state target cleavage rate [1] | pre-steady-state target cleavage rate [2] |
| --- | --- | --- |
| UCCUGGAUCUCGUUGCAUAGUAUUUAGUAA | 0.114 ± 0.018 | 0.003 ± 0.0027 |
| UCCUGGAUCAGCUUGCAAAGUAUUUAGAUA | 0.126 ± 0.018 | 0.00353 ± 0.0024 |
| UCCUGGAUGUCGUUGCAUCGUAUUUAGUUA | 0.0281 ± 0.0074 | 0.00872 ± 0.0025 |
| UCCUGGAUGAGCUUGCAAAGUAUUAAGUUA | 0.0742 ± 0.012 | 0.00449 ± 0.0026 |
| UCCUGCUACAGCUUGCAUUCUAUUUAGUUA | 0.0454 ± 0.0087 | 0.00339 ± 0.0024 |
| UCCUGGUACAGCUAGCAUUGUAUUUAGUUA | 0.127 ± 0.017 | 0.00717 ± 0.0034 |
| UCCUGGAUGUCGAACGAGAGUAUUUAGUUA | < 0.0001 | < 0.0001 |
| UCCUGGAUGUCCAUGCAUAGUAUUUAGUUA | 0.0603 ± 0.016 | 0.00432 ± 0.0026 |
| UCCUGGAUCAGCUUGCAUAGUAUUUAUGUUA | 0.133 ± 0.017 | 0.00471 ± 0.0027 |
| UCCUGGAUGUCGAAGCAUAGUAUUUAGUUUA | 0.0244 ± 0.0042 | 0.00589 ± 0.0023 |
| UCCUGGAUGUGCUUGCAUAGUAAUUUAGUUA | 0.0286 ± 0.01 | 0.0056 ± 0.0026 |
| UCCUGGUACAGCAUCCAUAGUAUUUAGUUA | 0.262 ± 0.077 | 0.00374 ± 0.0027 |
| UCCUGGUAGAGCUUGCAUAGUAAUUAGUUA | 0.177 ± 0.021 | 0.00729 ± 0.0024 |
| UCCUGGAUGUCGUAGCAUAGUAUUAAGUUA | 0.0506 ± 0.013 | 0.00246 ± 0.0024 |
| UCCUGGAUCAGCUUGCAUAGUAAUUUAGUUA | 0.162 ± 0.018 | 0.00701 ± 0.0022 |
| UCCUGGAUGUCGUUGCUUAGUUUUUAGUUA | 0.00856 ± 0.0044 | 0.00646 ± 0.0025 |
| UCCUGGUACAGCUUGCAAGUAUUUAGUUA | 0.113 ± 0.014 | 0.00636 ± 0.0022 |
| UCCUGGAUCAGCUUGGAUAGUAUAUAGUUA | 0.124 ± 0.018 | 0.00459 ± 0.0024 |
| UCCUGGAUGUGCUUGCAUAGUUAUUUAGUUA | 0.0061 ± 0.0048 | 0.00419 ± 0.0033 |
| UCCUGGAAGAGCUUGCAUAGUAUAUAGUUA | 0.173 ± 0.019 | 0.00457 ± 0.0025 |

| Sequence | pre-steady-state target cleavage rate [1] | pre-steady-state target cleavage rate [2] |
| --- | --- | --- |
| UCCUGGAUCAGCCUUGCAUAGUAUUUAGUUA | 0.249 ± 0.023 | 0.00595 ± 0.0023 |
| UCCUGGAUGUGGUUGCAUACUAUUUAGUUA | 0.0175 ± 0.0072 | 0.00525 ± 0.0036 |
| UCCUGGAUGAGCUUGCAUAGUAUUGUAGUUA | 0.0782 ± 0.024 | 0.00469 ± 0.003 |
| UCCUGGAUGAGCUAGCUUAGUAUUUAGUUA | 0.13 ± 0.012 | 0.00773 ± 0.0023 |
| UCCUGGUACAGCUAGCAUACUAUUUAGUUA | 0.126 ± 0.026 | 0.00435 ± 0.0028 |
| UCCUGGAUGUGCAUGCAUAGUAAUUAGUUA | 0.0501 ± 0.008 | 0.00833 ± 0.002 |
| UCCUGGUUGUGCUUGCAUAGUAUUUAGUUA | 0.168 ± 0.018 | 0.0141 ± 0.004 |
| UCCUGGAUGUGCUAGCAUAGUAUUUUGUUA | 0.0587 ± 0.011 | 0.00334 ± 0.0025 |
| UCCUGGAUGUCGUUGCAUAGUAUUCUAGUUA | 0.18 ± 0.045 | 0.00434 ± 0.0027 |
| UCCUGGAUCAGCUUGCAUAGUUAUUUAGUUA | 0.00888 ± 0.004 | 0.00454 ± 0.0027 |
| UCCUGGAUGUCCUUGGAUAGUAUUUUGUUA | 0.139 ± 0.031 | 0.00318 ± 0.0024 |
| UCCUGGAUGUCCUUGGAUAGUAUUUAGUUA | 0.153 ± 0.021 | 0.00762 ± 0.0021 |
| UCCUGGUACAGCAUGCAAAGUAUUUAGUUA | 0.119 ± 0.014 | 0.0117 ± 0.0036 |
| UCCUGGAUGUGCUUGCUUAGUAAUUAGUUA | 0.0601 ± 0.0087 | 0.00576 ± 0.0023 |
| UCCUGGUACAGCUUGCAUAGAAAUUAGUUA | 0.0374 ± 0.011 | 0.00311 ± 0.0031 |
| UCCUGCUACAGCUUGCAUUGUAUAUAGUUA | 0.194 ± 0.028 | 0.00483 ± 0.0018 |
| UCCUGGAUCAGGAAGCAUAGUAUUUAGUAA | 0.0716 ± 0.014 | 0.00297 ± 0.0022 |
| UCCUGGAUCAGCUUGCAUAGUAUAUUGUUA | 0.118 ± 0.014 | 0.00518 ± 0.0025 |
| UCCUGGUACAGCUUGCAUAGCAUUUAGUUA | 0.117 ± 0.03 | 0.00488 ± 0.0026 |
| UCCUGCUACACCUAGCAUAGUAUUUAGUUA | 0.254 ± 0.021 | 0.00758 ± 0.0022 |
